For 33 compounds, Inhibition results are on record in ChEMBL document CHEMBL4513146, “CO-ADD screening of Karazin Kharkiv National University (Ukraine) compounds”.

Measured potencies and affinities stand elsewhere.

In general, Inhibition refers to the drop in the measured response relative to a control, in per cent.

The test system of one assay is Staphylococcus aureus. The note with it: Concentration 32 ug.mL-1;; ASSAY_TEST Inhibition of Bacterial Growth; detection method Absorption (OD600); MEDIA CAMHB; plate type 384well; NBS; CORNING #3640; time 18 hr.
Another assay deals with Escherichia coli. The conditions noted are these: Concentration 32 ug.mL-1;; ASSAY_TEST Inhibition of Bacterial Growth; detection method Absorption (OD600); MEDIA CAMHB; plate type 384well; NBS; CORNING #3640; time 18 hr.

Turning to `Cc1cc(Br)ccc1NC(=O)Cn1nc2c(Sc3cccc(F)c3)nccn2c1=O`, the results for the Inhibition with Staphylococcus aureus and in the assay on Escherichia coli were 10.13% and -1.3%, respectively.

For `CCCN(C)c1nccn2c(=O)n(CC(=O)Nc3cccc(SC)c3)nc12`, the Inhibition is on record as 12.22% in the assay with Staphylococcus aureus and -2.46% in the assay on Escherichia coli.

With `O=C(Cn1nc2c(Sc3ccccc3)nccn2c1=O)Nc1ccc2c(c1)OCO2`, the Inhibition with Staphylococcus aureus is listed as -26.09%; in the assay on Escherichia coli it was 0.44%.

As to `O=C(Cn1nc2c(Sc3cccc(F)c3)nccn2c1=O)Nc1cccc(C(F)(F)F)c1`, the Inhibition is given as 12.33% in the assay with Staphylococcus aureus and -0.7% in the assay on Escherichia coli.

For `Cc1ccc(NC(=O)Cn2nc3c4cc(-c5ccc(Cl)cc5)nn4ccn3c2=O)cc1C`, the Inhibition in the assay with Staphylococcus aureus is reported as 10.49%; with Escherichia coli, 3.51%.

As for `COC(=O)c1ccccc1NC(=O)Cn1nc2c(Oc3cccc(OC)c3)nccn2c1=O`, the Inhibition in the assay with Staphylococcus aureus was -4.11%; in the assay on Escherichia coli it was -21.29%.

Consider `COc1ccc(NC(=O)Cn2nc3ccc(Sc4ccccc4)nn3c2=O)cc1`, for which the Inhibition is on record as 7.63% in the assay with Staphylococcus aureus and -10.85% in the assay on Escherichia coli.

In the case of `O=C(Cn1nc2c(Oc3ccccc3)nccn2c1=O)Nc1ccc(Cl)cc1`, the Inhibition is 8.53% with Staphylococcus aureus and -4.75% in the assay on Escherichia coli.

Turning to `CCC(Sc1nnc2c(=O)n(-c3cccc(OC)c3)ccn12)C(=O)Nc1ccccc1C` (stereo unspecified), the Inhibition is given as -3.13% with Staphylococcus aureus and -2.17% in the assay with Escherichia coli.

Consider `Cc1ccc(-n2ccn3c(SCC(=O)N4CCN(c5ccc(F)cc5)CC4)nnc3c2=O)cc1C`, for which the Inhibition is on record as 15.71% in the assay with Staphylococcus aureus and -2.64% in the assay with Escherichia coli.

Take `COc1cc(OC)c(NC(=O)Cn2nc3c4c5c(sc4ncn3c2=O)CC(C)CC5)cc1Cl` (stereo unspecified): the Inhibition is given as 7.09% with Staphylococcus aureus and 1.97% with Escherichia coli.

Take `CCc1ccc(NC(=O)Cn2nc3c(=O)n(-c4ccc(Br)cc4)ccn3c2=O)cc1`: the Inhibition was -5.7% in the assay with Staphylococcus aureus and -7.12% in the assay with Escherichia coli.

In the case of `COc1ccc(-c2cc3c4nn(CC(=O)NCc5ccccc5Cl)c(=O)n4ccn3n2)cc1`, the Inhibition in the assay with Staphylococcus aureus came out at 8.73%; with Escherichia coli it was 0.93%.

On to `COc1ccc(-c2cc3c4nnc(CCC(=O)NCc5ccccc5Cl)n4ccn3n2)cc1`, for which the Inhibition with Staphylococcus aureus is 0.8%; in the assay with Escherichia coli it was -2.58%.

Turning to `COc1ccc(C)cc1NC(=O)Cn1nc2cc(C)nc(Nc3ccc(F)cc3)n2c1=O`, the values for the Inhibition in the assay with Staphylococcus aureus and with Escherichia coli were -14.69% and 2.14%, respectively.

Turning to `Cc1ccc(Cl)cc1NC(=O)CSc1nc2ccccc2n2c(C)nnc12`, the Inhibition in the assay with Staphylococcus aureus is recorded as -8.21%; in the assay on Escherichia coli, -3.62%.

As to `CCc1ccc(NC(=O)Cn2nc3c4cc(-c5ccc(C)c(C)c5)nn4ccn3c2=O)cc1`, the Inhibition with Staphylococcus aureus is recorded as 1.77%; in the assay with Escherichia coli, -6.18%.

Take `Cc1cc2nn(CC(=O)Nc3ccccc3)c(=O)n2c(Nc2ccc(C)c(F)c2)n1`: the results for the Inhibition in the assay with Staphylococcus aureus and in the assay with Escherichia coli were 8.29% and -1.41%, respectively.

For the compound `Cc1ccc(NC(=O)Cn2nc3c(N4CC(C)CC(C)C4)nccn3c2=O)c(F)c1` (stereo unspecified), the Inhibition with Staphylococcus aureus was determined as 10.72%; in the assay with Escherichia coli, 1.48%.

Take `CCOC(=O)C1CCN(c2nc3ccccc3n3c(=O)n(CC(=O)Nc4ccccc4F)nc23)CC1`: the Inhibition is 2.72% in the assay on Staphylococcus aureus and -5.37% in the assay on Escherichia coli.

As for `CCOc1ccc(-n2ccn3c(SC(CC)C(=O)Nc4cc(F)ccc4F)nnc3c2=O)cc1` (stereo unspecified), the values for the Inhibition with Staphylococcus aureus and in the assay on Escherichia coli were 7.7% and -0.34%, respectively.

Take `CC(C)Cc1ccc(S(=O)(=O)Nc2ccc3nncn3n2)cc1`: the Inhibition in the assay on Staphylococcus aureus was determined as 13.61%; in the assay with Escherichia coli, 2.12%.

In the case of `Cc1cc2nn(CC(=O)NCc3ccccc3)c(=O)n2c(Nc2ccc(C)c(F)c2)n1`, the Inhibition with Staphylococcus aureus is recorded as -14.43%; in the assay on Escherichia coli, -0.54%.

In the case of `COc1ccc(CNC(=O)CSc2nnc3c4cc(-c5ccccc5)nn4ccn23)cc1`, the values for the Inhibition in the assay with Staphylococcus aureus and in the assay on Escherichia coli were 9.71% and 1.16%, respectively.

For `COc1ccc(C)cc1NC(=O)Cn1nc2c(N3CCSCC3)nc3ccccc3n2c1=O`, the Inhibition came out at 9.36% with Staphylococcus aureus and 0.1% with Escherichia coli.

Consider `Cc1cc(C)cc(N(Cc2cccc(F)c2)S(=O)(=O)c2cccn3c(C)nnc23)c1`, for which the Inhibition in the assay on Staphylococcus aureus is 2.22%; in the assay on Escherichia coli it was -5.24%.

On to `CCc1nnc2ccc(S(=O)(=O)N(Cc3ccc(OC)cc3)c3ccc(F)cc3)cn12`, for which the Inhibition in the assay with Staphylococcus aureus is listed as 4.6%; in the assay on Escherichia coli, -5.2%.

Turning to `Cc1ccccc1Oc1nccn2c(=O)n(CC(=O)Nc3ccc(F)cc3F)nc12`, the values for the Inhibition in the assay on Staphylococcus aureus and in the assay with Escherichia coli were 15.72% and 1.95%, respectively.

As to `O=C(Cn1nc2c(N3CCOCC3)nccn2c1=O)NCc1ccc(C(F)(F)F)cc1`, the Inhibition in the assay on Staphylococcus aureus is 3.92%; in the assay on Escherichia coli it was -9.55%.

In the case of `O=C(Cn1nc2nc(Nc3ccc(F)cc3)ccn2c1=O)NCc1ccc(F)cc1Cl`, the Inhibition with Staphylococcus aureus is reported as 7.6%; in the assay with Escherichia coli it was -1.86%.

With `Cc1ccc(F)cc1NC(=O)CSc1nc2ccccc2n2c(C(C)C)nnc12`, the Inhibition was 9.29% in the assay on Staphylococcus aureus and -3.01% with Escherichia coli.

As for `O=C(Cn1nc2ccc(SC3CCCCC3)nn2c1=O)NCc1ccc(Cl)cc1`, the Inhibition is on record as 6.56% in the assay with Staphylococcus aureus and -1.29% in the assay on Escherichia coli.

In the case of `Cc1ccc(-c2cc3c4nn(CC(=O)Nc5ccc(F)cc5Cl)c(=O)n4ccn3n2)cc1`, the results for the Inhibition with Staphylococcus aureus and in the assay with Escherichia coli were -0.44% and -5.61%, respectively.
